Composite z-score and z-score data for five compounds are collected here from PubChem BioAssay.

Molecules are shown by their SMILES. Active and inactive are the calls of the source.

Assay [1] can be described thus: small molecules captured by biotinylated probe aFSTL3 – biochemical, small-molecule microarray, fluorescence 635/667, stem cell growth factor project, primary screen (AID 1064).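 Further: measures binding of the biotinylated anti-FSTL3 antibody to printed compounds.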 The conditions noted are these: higher = more signal.
Assay [2] in a line: binders from COS7 lysate, DM2A8 probe, primary screen, torsin A project, cell lysate, small-molecule microarray, fluorescence 635/667 (AID 1065). To be noted: higher = more signal, COS7 lysate expressing mutant human TOR1A.
The nature of assay [3]: small molecules captured by biotinylated probe aFGF2 – biochemical, small-molecule microarray, fluorescence 635/667, stem cell growth factor project, primary screen (AID 1067).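 Further: measures binding of biotinylated aFGF2 protein to printed compounds on slides; z-score merges feature fluorescence and signal-to-noise across triplicate slides.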 To be noted: higher = more signal.
A short description of assay [4]: small molecules captured by biotinylated probe aFGF10 – biochemical, small-molecule microarray, fluorescence 635/667, stem cell growth factor project, primary screen (AID 1071).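 Further: score merges 667 nm spot intensity and signal to noise from triplicate slides.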 To be noted: higher = more signal.
Assay [5] deals with Neurogenic locus notch homolog protein 2 (Homo sapiens) (UniProt Q04721). Put plainly: small molecules binding Notch2 protein – biochemical, small-molecule microarray, 635 nm fluorescence, stem cell growth factors, primary screen (AID 1073). The conditions noted are these: higher = more signal.
For assay [6], the target named is Pro-neuregulin-1, membrane-bound isoform (Homo sapiens) (UniProt Q02297). Put plainly: small molecules binding neuregulin-1 protein – biochemical, small-molecule microarray, fluorescence 635/667, psychiatric disease protein project, primary screen (AID 1075).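 Further: score combines 667 nm spot fluorescence with signal to noise.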 To be noted: NRG1 binding, 635 nm fluorescence, higher = more signal.
Pro-neuregulin-1, membrane-bound isoform (Homo sapiens), sequence (Q02297 whole entry, looked up, the tested form may be a part, canonical isoform): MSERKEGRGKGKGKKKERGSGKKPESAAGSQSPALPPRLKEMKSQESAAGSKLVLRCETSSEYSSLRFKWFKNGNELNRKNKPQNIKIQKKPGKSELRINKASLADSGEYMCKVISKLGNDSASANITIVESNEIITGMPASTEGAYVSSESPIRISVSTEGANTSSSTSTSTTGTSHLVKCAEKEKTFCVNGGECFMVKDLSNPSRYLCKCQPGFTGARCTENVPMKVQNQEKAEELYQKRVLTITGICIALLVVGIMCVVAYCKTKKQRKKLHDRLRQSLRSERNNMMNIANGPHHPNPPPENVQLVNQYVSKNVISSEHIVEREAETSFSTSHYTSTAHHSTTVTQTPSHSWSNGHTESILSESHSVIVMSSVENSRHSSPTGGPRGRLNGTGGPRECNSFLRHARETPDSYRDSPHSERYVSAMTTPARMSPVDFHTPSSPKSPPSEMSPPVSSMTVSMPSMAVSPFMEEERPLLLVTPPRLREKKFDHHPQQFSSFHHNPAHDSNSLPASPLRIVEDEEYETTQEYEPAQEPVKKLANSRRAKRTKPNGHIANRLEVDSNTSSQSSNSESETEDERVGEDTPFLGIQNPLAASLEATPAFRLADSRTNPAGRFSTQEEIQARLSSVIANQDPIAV
Assay [7] has as its system Neuregulin-1 EGF-like domain. Briefly: small molecules binding NRG1 EGF domain – biochemical, small-molecule microarray, 635 nm fluorescence, primary screen (AID 1081).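 Further: binding of the protein to compounds printed on small-molecule microarray slides.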 To be noted: higher = more signal.
Assay [8] is described as follows: FRG1 expression reporter modulators in myotubes – cell-based, C2C12 myotubes, firefly/Renilla luciferase, luminescence, FRG1 inhibition for FSHD, primary screen (AID 1084). The conditions noted are these: FRG1 promoter luciferase, higher = more signal, called active from +8 up or from −8 down.
Assay [9] in a line: small molecules captured by biotinylated probe aFST – biochemical, small-molecule microarray, fluorescence 635/667, stem cell growth factor project, primary screen (AID 1086).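 Further: score merges 667 nm fluorescence with signal-to-noise of each printed compound spot.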 The conditions noted are these: higher = more signal.
The nature of assay [10]: binders of probe aHhip on microarray, primary screen, stem cell growth factor project, biochemical, small-molecule microarray, fluorescence 635/667 (AID 1087).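 Further: score merges spot fluorescence at 667nm with spot signal to noise ratio.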 To be noted: higher = more signal.
Assay [11] relates to PRMT1 (protein arginine N-methyltransferase 1). Briefly: small molecules binding arginine methyltransferase PRMT1 – biochemical, small-molecule microarray, 635 nm fluorescence, primary screen (AID 1088).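 Further: binding of Prmt1 protein to compounds spotted on small-molecule microarray slides.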 To be noted: higher = more signal.
Assay [12] is described as follows: growth effects on S. cerevisiae YJM789 – YJM789 clinical isolate, OD600, 24 h, basal, primary screen (AID 1089).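 Further: growth of clinical yeast isolate S. cerevisiae YJM 789 seeded 1000 cells per well; test concentration not given here.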 The conditions noted are these: higher = more signal, called active from +8 up or from −8 down.
Assay [13] can be described thus: S. pombe growth modifiers, basal conditions – strain 972, OD600, 24 h, no modulator, primary screen (AID 1090).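 Further: basal condition with compound alone and no growth modifier present; test concentration not given here.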 To be noted: S. pombe 972 growth, higher = more signal, called active from +8 up or from −8 down.
Assay [14] is described as follows: budding yeast growth modifiers under rapamycin – strain BY4716, OD600, 96 h, primary screen (AID 1091). Further: test concentration not given here. To be noted: S. cerevisiae BY4716 + rapamycin, higher = more signal, called active from +8 up or from −8 down.
Assay [15] deals with Torsin-1A-interacting protein 2 (Homo sapiens) (UniProt Q8NFQ8). Put plainly: small molecules binding lysate-expressed LULL1 – cell lysate, human LULL1 lysate, 635/667 nm fluorescence, primary screen (AID 1092).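 Further: probe is lysate of COS7 cells overexpressing human LULL1; score merges per-feature 667 nm fluorescence with signal-to-noise.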 To be noted: small-molecule microarray, hLULL1 lysate binding, 635 nm fluorescence; higher = more signal.
Torsin-1A-interacting protein 2 (Homo sapiens), sequence (Q8NFQ8 whole entry, looked up): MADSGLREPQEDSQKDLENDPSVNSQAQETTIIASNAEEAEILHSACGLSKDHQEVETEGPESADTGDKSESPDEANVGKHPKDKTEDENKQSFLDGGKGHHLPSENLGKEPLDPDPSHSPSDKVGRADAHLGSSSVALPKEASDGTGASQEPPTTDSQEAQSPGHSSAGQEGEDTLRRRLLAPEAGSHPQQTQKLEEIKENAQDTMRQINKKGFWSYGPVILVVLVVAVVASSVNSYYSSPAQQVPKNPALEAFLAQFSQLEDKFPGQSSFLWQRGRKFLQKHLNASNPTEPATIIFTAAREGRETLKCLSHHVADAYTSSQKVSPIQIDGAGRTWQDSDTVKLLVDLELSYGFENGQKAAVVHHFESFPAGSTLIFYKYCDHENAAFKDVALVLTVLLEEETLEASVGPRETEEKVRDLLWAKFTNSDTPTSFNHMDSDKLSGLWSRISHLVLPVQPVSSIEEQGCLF
Assay [16] can be described thus: optical density change of DRC41 E. coli – strain DRC41, OD650, 24 h, E. coli filamentation project, primary screen (AID 1093).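 Further: MC1000 strain lacking acrAB efflux and sulA so SOS filamentation is blocked; test concentration not given here.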 To be noted: E. coli DRC41 growth, higher = more signal, called active from +8 up or from −8 down.
A short description of assay [17]: probe aLefty2 binding to arrayed compounds – biochemical, biotinylated probe, 635/667 nm fluorescence, primary screen (AID 1094).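 Further: score merges spot fluorescence near 667 nm with spot signal-to-noise ratio.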 To be noted: small-molecule microarray, higher = more signal.
The subject of assay [18] is Noggin (protein binding on small-molecule microarray). Put plainly: small molecules binding Noggin protein – biochemical, 635/667 nm fluorescence, primary screen (AID 1095).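 Further: score merges 667 nm feature fluorescence with signal to noise over triplicate slides.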 The conditions noted are these: 635 nm fluorescence, higher = more signal.
The target in assay [19] is Neurogenic locus notch homolog protein 3 (Homo sapiens) (UniProt Q9UM47). Put plainly: small molecules binding NOTCH3 protein – biochemical, 635/667 nm fluorescence, primary screen (AID 1096). To be noted: small-molecule microarray, 635 nm fluorescence, higher = more signal.
Neurogenic locus notch homolog protein 3 (Homo sapiens), sequence (Q9UM47 whole entry, looked up): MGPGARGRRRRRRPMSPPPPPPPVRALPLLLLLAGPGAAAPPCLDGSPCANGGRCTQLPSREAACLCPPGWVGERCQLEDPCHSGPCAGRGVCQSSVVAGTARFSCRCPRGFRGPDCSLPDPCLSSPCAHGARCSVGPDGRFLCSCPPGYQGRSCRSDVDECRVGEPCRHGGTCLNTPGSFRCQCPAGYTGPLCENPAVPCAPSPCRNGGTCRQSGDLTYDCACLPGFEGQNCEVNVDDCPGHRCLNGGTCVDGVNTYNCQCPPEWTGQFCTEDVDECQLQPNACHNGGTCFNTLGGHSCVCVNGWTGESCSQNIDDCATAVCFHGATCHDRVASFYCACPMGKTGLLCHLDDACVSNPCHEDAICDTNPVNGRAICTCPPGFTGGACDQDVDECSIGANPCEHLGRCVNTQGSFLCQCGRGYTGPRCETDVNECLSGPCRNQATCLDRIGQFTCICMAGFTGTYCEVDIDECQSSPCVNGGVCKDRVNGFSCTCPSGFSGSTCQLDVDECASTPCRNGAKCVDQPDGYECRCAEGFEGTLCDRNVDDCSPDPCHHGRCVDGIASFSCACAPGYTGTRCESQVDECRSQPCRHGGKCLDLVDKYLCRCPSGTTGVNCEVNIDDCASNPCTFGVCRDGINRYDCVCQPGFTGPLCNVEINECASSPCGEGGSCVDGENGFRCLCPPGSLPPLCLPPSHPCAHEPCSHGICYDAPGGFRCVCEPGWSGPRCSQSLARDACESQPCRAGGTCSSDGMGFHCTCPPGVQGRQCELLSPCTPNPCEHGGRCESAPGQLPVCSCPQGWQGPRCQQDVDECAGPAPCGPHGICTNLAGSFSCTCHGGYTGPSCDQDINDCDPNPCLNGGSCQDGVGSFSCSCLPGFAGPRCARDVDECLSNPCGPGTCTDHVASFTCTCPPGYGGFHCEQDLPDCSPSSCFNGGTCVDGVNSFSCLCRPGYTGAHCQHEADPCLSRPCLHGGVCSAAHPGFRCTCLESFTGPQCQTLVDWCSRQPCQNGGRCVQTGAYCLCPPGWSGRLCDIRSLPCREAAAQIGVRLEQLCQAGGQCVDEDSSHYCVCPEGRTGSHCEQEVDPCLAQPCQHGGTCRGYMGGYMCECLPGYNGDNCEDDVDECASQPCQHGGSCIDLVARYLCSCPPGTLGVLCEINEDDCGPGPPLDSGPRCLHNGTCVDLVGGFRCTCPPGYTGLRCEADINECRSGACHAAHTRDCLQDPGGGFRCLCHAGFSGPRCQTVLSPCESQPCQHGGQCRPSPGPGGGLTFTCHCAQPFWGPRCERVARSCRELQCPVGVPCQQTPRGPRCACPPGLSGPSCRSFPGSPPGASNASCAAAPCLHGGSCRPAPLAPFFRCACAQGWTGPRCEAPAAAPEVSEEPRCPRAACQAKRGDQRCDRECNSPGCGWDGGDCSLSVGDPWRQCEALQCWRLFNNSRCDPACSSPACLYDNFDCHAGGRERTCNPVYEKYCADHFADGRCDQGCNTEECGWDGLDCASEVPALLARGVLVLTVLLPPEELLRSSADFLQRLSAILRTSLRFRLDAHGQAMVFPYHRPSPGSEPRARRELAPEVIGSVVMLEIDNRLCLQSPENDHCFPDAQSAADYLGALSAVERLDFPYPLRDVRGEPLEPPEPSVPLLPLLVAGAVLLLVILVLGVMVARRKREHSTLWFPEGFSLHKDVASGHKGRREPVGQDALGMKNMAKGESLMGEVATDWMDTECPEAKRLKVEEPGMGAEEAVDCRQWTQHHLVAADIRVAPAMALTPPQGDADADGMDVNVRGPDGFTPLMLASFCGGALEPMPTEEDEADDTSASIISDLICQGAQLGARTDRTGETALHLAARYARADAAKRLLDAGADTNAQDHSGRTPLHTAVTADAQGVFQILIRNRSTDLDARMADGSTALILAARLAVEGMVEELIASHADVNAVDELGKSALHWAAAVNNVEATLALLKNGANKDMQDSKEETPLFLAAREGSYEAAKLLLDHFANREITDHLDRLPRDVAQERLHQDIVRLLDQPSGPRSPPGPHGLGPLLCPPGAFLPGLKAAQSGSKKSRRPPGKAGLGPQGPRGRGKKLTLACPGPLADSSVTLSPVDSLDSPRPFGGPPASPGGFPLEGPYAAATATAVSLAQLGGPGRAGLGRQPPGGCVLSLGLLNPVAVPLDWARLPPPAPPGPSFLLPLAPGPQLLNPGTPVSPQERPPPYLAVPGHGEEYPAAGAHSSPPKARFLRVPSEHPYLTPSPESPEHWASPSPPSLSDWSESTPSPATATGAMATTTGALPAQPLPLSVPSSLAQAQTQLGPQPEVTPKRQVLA
The nature of assay [20]: probe aEGFR binding to arrayed compounds – biochemical, biotinylated probe, 635/667 nm fluorescence, primary screen (AID 1097).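 Further: probe is a biotinylated anti-EGFR antibody binding compounds printed on slides; score combines fluorescence near 667 nm and signal to noise of each spot.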 The conditions noted are these: small-molecule microarray, higher = more signal.

With `O=C1O[C@@H](c2ccccc2)[C@@H](c2ccccc2)N2[C@@H](c3ccc(O)cc3)[C@]3(C(=O)Nc4ccccc43)[C@@H](C(=O)NC[C@H](O)c3ccccc3)[C@H]12`, the composite z-score in [1] was -0.263; in assay [2] it was 0.606; in assay [3] it was -0.141; in assay [4], 0.0271; in [5], 0.135; in assay [6], 1.69. In addition, the composite z-score in assay [7] was 0.552; in assay [9], -0.174; in assay [10], -0.12; in assay [11], 0.867; in assay [15], 2.02; in [17], -0.12. For the same compound, the composite z-score is 0.753 in [18], 0.0385 in assay [19] and -0.112 in [20]. Also, the z-score in assay [8] is -1.23 (inactive); in assay [12], 0.3 (inactive); in assay [13], 0.572 (inactive); in [14], 1.49 (inactive); in [16] it was 1.76 (inactive).

Consider `[N-]=[N+]=NCc1ccccc1[C@H]1OC(c2ccc(OCCCO)cc2)=N[C@@]1(Cc1ccccc1)C(=O)O`, for which the composite z-score in [1] was 0.227; in assay [2], 0.325; in assay [3], -0.0586; in assay [4] it was 0.345; in assay [5], 0.653; in assay [6] it was 1.1. Moreover, the composite z-score in assay [7] was 0.97; in assay [9], 0.554; in assay [10], -0.0994; in [11] it was 1.55; in assay [15], 2.81; in [17] it was 0.0869. Also, the composite z-score in assay [18] came out at 0.462; in assay [19] it was 0.502; in [20] it was 0.346. The z-score was 1.82 (inactive) in assay [8]; -0.36 (inactive) in assay [12]; -2.06 (inactive) in assay [13]; -0.759 (inactive) in assay [14]; -0.395 (inactive) in assay [16].

Regarding `C=C[C@H](C)[C@H](O)c1ccc(OCCO)cc1`, the composite z-score in assay [1] was 0.254; in assay [2] it was -0.716; in assay [3] it was -0.243; in assay [4], -1.14; in assay [5] it was -2.21; in [6] it was -0.758. The composite z-score in [7] is -0.694; in [9], -0.91; in assay [10] it was -0.204; in [11], -0.647; in [15], -1.2; in assay [17] it was 0.19. In addition, the composite z-score in [18] is -1.19; in assay [19], -1.11; in [20], -0.397. For the same compound, the z-score in assay [8] is 5.78 (inactive); in [12] it was 0.132 (inactive); in [13], -0.404 (inactive); in assay [14] it was -0.539 (inactive); in assay [16], 0.943 (inactive).

Take `O=C(CS)NCCCCCCNC(=O)[C@H]1C[C@H]2C(=O)N3CCC[C@H]3C(=O)N2[C@H]1c1ccc(O)cc1`: the composite z-score in [1] was 0.112; in [2] it was -0.0248; in [3], -0.0759; in [4], -0.15; in assay [5] it was -0.183; in assay [6] it was 0.883. The composite z-score was 1.31 in assay [7]; 0.416 in assay [9]; 0.0749 in assay [10]; 1.42 in assay [11]; 2.22 in assay [15]; -0.0845 in [17]. Moreover, the composite z-score in [18] is 1.21; in assay [19], 0.905; in assay [20] it was -0.208. Moreover, the z-score in [8] was 1.04 (inactive); in assay [12], -0.637 (inactive); in assay [13], 0.0932 (inactive); in assay [14], 0.369 (inactive); in [16], -0.506 (inactive).

On to `COCCCNC(=O)[C@@]1(Sc2ccc(C)cc2)CC(=O)N(Cc2ccccc2)[C@@H]1c1ccc(CO)cc1`, for which the composite z-score in [1] is 0.178; in assay [2] it was 0.685; in assay [3], 0.0431; in assay [4], 0.738; in [5] it was -0.774; in assay [6], 0.505. In addition, the composite z-score was -0.233 in assay [7]; -0.217 in assay [9]; 0.0347 in [10]; 0.983 in [11]; 2.66 in assay [15]; -0.27 in [17]. Further, the composite z-score in assay [18] was -0.408; in [19], -0.0703; in assay [20] it was 0.03. The z-score in assay [8] was -1.53 (inactive); in [12], -0.0867 (inactive); in assay [13] it was 0.163 (inactive); in assay [14], -0.455 (inactive); in [16] it was -0.0977 (inactive).
